What all share (details): mRNA level, 48 h; actives raise or lower the signal
Read-out in assay [1]: Protein phosphatase 2A (PPP2R4), PTPA (gene 5524)
The assay can be described thus: LTEA_HepaRG_PPP2R4: Life Technologies and Expression Analysis (LTEA) Assay for Protein phosphatase 2A (PPP2R4) using HepaRG (AID 2283522). In a few lines:
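Differentiated HepaRG cells in serum-free induction medium were exposed in duplicate for 48 h to eight concentrations, top 100 uM with half-log dilutions, in 0.5% DMSO. PPP2R4 mRNA was quantified by TaqMan qRT-PCR, normalized to ACTB, GAPDH and POLR2A.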

Read-out in assay [2]: Phosphatase and tensin (PTEN), PTEN (gene 5728)
The assay can be described thus: LTEA_HepaRG_PTEN: Life Technologies and Expression Analysis (LTEA) Assay for Phosphatase and tensin (PTEN) using HepaRG (AID 2283523). An outline of the steps: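 Differentiated human HepaRG cells, plated 48 h then switched to serum-free induction medium, were exposed in duplicate for 48 h to eight half-log concentrations up to 100 uM in 0.5% DMSO. PTEN mRNA measured by TaqMan qRT-PCR, normalized to ACTB/GAPDH/POLR2A, bidirectional fit versus DMSO.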

Read-out in assay [3]: solute carrier (SLC22A1), SLC22A1 (gene 6580)
The assay can be described thus: LTEA_HepaRG_SLC22A1: Life Technologies and Expression Analysis (LTEA) Assay for solute carrier (SLC22A1) using HepaRG (AID 2283524). In a few lines: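 Human HepaRG cells were plated 48 h, switched to serum-free induction medium, then exposed in duplicate for 48 h to 8-point half-log series from 100 uM in 0.5% DMSO. SLC22A1 mRNA measured by qRT-PCR, normalized to ACTB/GAPDH/POLR2A, fitted bidirectionally versus DMSO.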

Read-out in assay [4]: Pyruvate Dehydrogenase Kinase 4 (PDK4), PDK4 (gene 5166)
Nature of the assay: LTEA_HepaRG_PDK4: Life Technologies and Expression Analysis (LTEA) Assay for Pyruvate Dehydrogenase Kinase 4 (PDK4) using HepaRG (AID 2283525). In a few lines:
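Differentiated human HepaRG cells, pre-cultured 48 h, were exposed in duplicate for 48 h in serum-free induction medium to eight half-log concentrations up to 100 uM in 0.5% DMSO. PDK4 mRNA was quantified by qRT-PCR, normalized to ACTB, GAPDH and POLR2A, bidirectional fitting versus DMSO.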

Read-out in assay [5]: NAD(P)H dehydrogenase [quinone] 1 (NQO1), NQO1 (gene 1728)
Nature of the assay: LTEA_HepaRG_NQO1: Life Technologies and Expression Analysis (LTEA) Assay for NAD(P)H dehydrogenase [quinone] 1 (NQO1) using HepaRG (AID 2283526). An outline of the steps:
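Differentiated HepaRG cells, plated 48 h and then switched to serum-free induction medium, were exposed in duplicate for 48 h to 8-point half-log concentrations up to 100 uM in 0.5% DMSO. mRNA measured by qRT-PCR, normalized to ACTB, GAPDH, POLR2A; bidirectional fit versus DMSO.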

Read-out in assay [6]: Nuclear factor erythroid 2-related factor 2 (Homo sapiens) (UniProt Q16236)
The assay can be described thus: LTEA_HepaRG_NFE2L2: Life Technologies and Expression Analysis (LTEA) Assay for Nuclear factor erythroid 2-related factor 2 (NFE2L2) Transcription Factor using HepaRG (AID 2283527).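 Also: TaqMan qRT-PCR transcript level normalised to ACTB GAPDH and POLR2A housekeeping genes.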 An outline of the steps:
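Differentiated human HepaRG cells in serum-free induction medium were exposed for 48 h to eight concentrations (top 100 uM, half-log dilutions, 0.5% DMSO), in duplicate. NFE2L2 mRNA was quantified by TaqMan qRT-PCR, normalized to ACTB, GAPDH and POLR2A, with bidirectional fitting versus DMSO.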

Read-out in assay [7]: succinate dehydrogenase complex iron sulfur subunit B (SDHB), SDHB (gene 6390)
The assay can be described thus: LTEA_HepaRG_SDHB: Life Technologies and Expression Analysis (LTEA) Assay for succinate dehydrogenase complex iron sulfur subunit B (SDHB) using HepaRG (AID 2283528). An outline of the steps:
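Readout is SDHB transcript level by qRT-PCR, normalised to three housekeeping genes and fitted bidirectionally against 0.5% DMSO vehicle. Human HepaRG cells were treated for 48 h at up to 100 uM.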

Read-out in assay [8]: Signal transducer and activator of transcription 3 (Homo sapiens) (UniProt P40763)
Nature of the assay: LTEA_HepaRG_STAT3: Life Technologies and Expression Analysis (LTEA) Assay for Signal transducer and activator of transcription (STAT3) using HepaRG (AID 2283529). In a few lines:
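Differentiated human HepaRG cells in serum-free induction medium were exposed in duplicate for 48 h to eight half-log concentrations up to 100 uM in 0.5% DMSO. STAT3 mRNA was quantified by TaqMan qRT-PCR, normalized to ACTB, GAPDH and POLR2A, and fitted bidirectionally against DMSO.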

Read-out in assay [9]: solute carrier (SLCO1B1), SLCO1B1 (gene 10599)
Nature of the assay: LTEA_HepaRG_SLCO1B1: Life Technologies and Expression Analysis (LTEA) Assay for solute carrier (SLCO1B1) using HepaRG (AID 2283530). In a few lines:
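SLCO1B1 transcript read by qRT-PCR (Fluidigm arrays), normalized to three housekeeping genes, after 48 h chemical exposure of HepaRG cells; bidirectional concentration-response fitting versus 0.5% DMSO baseline. Eight-point half-log series, maximum 100 uM.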

Read-out in assay [10]: sulfotransferase 2A1 (SULT2A1), SULT2A1 (gene 6822)
The assay can be described thus: LTEA_HepaRG_SULT2A1: Life Technologies and Expression Analysis (LTEA) Assay for sulfotransferase 2A1 (SULT2A1) using HepaRG (AID 2283531). An outline of the steps: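 HepaRG, 48 h chemical exposure, 8-pt half-log curve from 100 uM in 0.5% DMSO, duplicates. Readout: TaqMan qRT-PCR of SULT2A1 mRNA, housekeeping-normalized. Bidirectional fit vs DMSO baseline.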

Read-out in assay [11]: Transforming Growth Factor (TGFA), TGFA (gene 7039)
The assay can be described thus: LTEA_HepaRG_TGFA: Life Technologies and Expression Analysis (LTEA) Assay for Transforming Growth Factor (TGFA) using HepaRG (AID 2283532). In a few lines: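 Differentiated human HepaRG cells, plated 48 h then switched to serum-free induction medium, were exposed in duplicate for 48 h to 8-point half-log series from 100 uM in 0.5% DMSO. TGFA mRNA measured by qRT-PCR, normalized to ACTB/GAPDH/POLR2A, bidirectional fit versus DMSO.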

Read-out in assay [12]: Transforming Growth Factor (TGFB1), TGFB1 (gene 7040)
Nature of the assay: LTEA_HepaRG_TGFB1: Life Technologies and Expression Analysis (LTEA) Assay for Transforming Growth Factor (TGFB1) Transporter using HepaRG (AID 2283533). An outline of the steps: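 qRT-PCR readout of TGFB1 transcript in HepaRG lysates, normalized to three housekeeping genes; gain or loss of signal fitted relative to 0.5% DMSO vehicle. Exposure: 48 h, 8-point curve from 100 uM, duplicate wells.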

Read-out in assay [13]: TIMP1, TIMP1 (gene 7076)
The assay can be described thus: LTEA_HepaRG_TIMP1: Life Technologies and Expression Analysis (LTEA) Assay for TIMP1 using HepaRG (AID 2283534).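 Also: TaqMan qRT-PCR signal normalized to ACTB GAPDH and POLR2A housekeeping genes.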 An outline of the steps:
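HepaRG, 48 h exposure, 8-pt half-log series from 100 uM in 0.5% DMSO, duplicates; TIMP1 transcript by Fluidigm qRT-PCR, housekeeping-normalized; bidirectional curve fit vs DMSO baseline.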

Read-out in assay [14]: Tumor necrosis factor receptor 1 (TNFRSF1A), TNFRSF1A (gene 7132)
The assay can be described thus: LTEA_HepaRG_TNFRSF1A: Life Technologies and Expression Analysis (LTEA) Assay for Tumor necrosis factor receptor 1 (TNFRSF1A) using HepaRG (AID 2283535). In a few lines: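 HepaRG, 48 h plating then 48 h chemical exposure, serum-free induction media; 8-pt CRC from 100 uM, half-log, 0.5% DMSO vehicle, duplicates. Readout: TaqMan qRT-PCR (Fluidigm), housekeeping-gene normalized; bidirectional fit vs DMSO.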

Read-out in assay [15]: Thyroid Hormone Responsive (THRSP), THRSP (gene 7069)
Nature of the assay: LTEA_HepaRG_THRSP: Life Technologies and Expression Analysis (LTEA) Assay for Thyroid Hormone Responsive (THRSP) using HepaRG (AID 2283536). In a few lines:
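Differentiated human HepaRG cells were exposed in duplicate for 48 h in serum-free induction medium to eight concentrations (top 100 uM, half-log steps, 0.5% DMSO). Expression was quantified by TaqMan qRT-PCR, normalized to ACTB, GAPDH and POLR2A, with bidirectional fitting against DMSO.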

Read-out in assay [16]: Cellular tumor antigen p53 (Homo sapiens) (UniProt P04637)
The assay can be described thus: LTEA_HepaRG_TP53: Life Technologies and Expression Analysis (LTEA) Assay for Tumor Protein P53 (TP53) using HepaRG (AID 2283537). In a few lines:
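Read-out is TP53 transcript level by microfluidic qRT-PCR, normalised to three housekeeping genes and fitted bidirectionally against DMSO. Human HepaRG cells received compounds for 48 h, highest concentration 100 uM.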

Read-out in assay [17]: UDP glucuronosyltransferase (UGT1A1), UGT1A1 (gene 54658)
The assay can be described thus: LTEA_HepaRG_UGT1A1: Life Technologies and Expression Analysis (LTEA) Assay for UDP glucuronosyltransferase (UGT1A1) using HepaRG (AID 2283538). An outline of the steps:
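Differentiated human HepaRG cells in serum-free induction medium were exposed in duplicate for 48 h to eight half-log concentrations up to 100 uM in 0.5% DMSO. UGT1A1 mRNA was quantified by TaqMan qRT-PCR, normalized to ACTB, GAPDH and POLR2A, and fitted bidirectionally against DMSO.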

Read-out in assay [18]: UDP glucuronosyltransferase (UGT1A6), UGT1A6 (gene 54578)
Nature of the assay: LTEA_HepaRG_UGT1A6: Life Technologies and Expression Analysis (LTEA) Assay for UDP glucuronosyltransferase (UGT1A6) using HepaRG (AID 2283539). An outline of the steps:
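qRT-PCR readout of UGT1A6 mRNA (normalized to ACTB/GAPDH/POLR2A) in differentiated HepaRG cells after 48 h chemical exposure; 8 concentrations, top 100 uM, half-log steps, 0.5% DMSO. Bidirectional curve fit relative to DMSO baseline.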

Read-out in assay [19]: X-box binding protein 1 (XBP1), XBP1 (gene 7494)
Nature of the assay: LTEA_HepaRG_XBP1: Life Technologies and Expression Analysis (LTEA) Assay for X-box binding protein 1 (XBP1) using HepaRG (AID 2283540). In a few lines: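 HepaRG, 48 h exposure, 8-pt half-log CRC top 100 uM, 0.5% DMSO vehicle, duplicates. Readout: TaqMan qRT-PCR of XBP1 mRNA, housekeeping-normalised (ACTB/GAPDH/POLR2A); bidirectional fit vs DMSO baseline.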

Read-out in assay [20]: Nuclear factor NF-kappa-B p105 subunit (Homo sapiens) (UniProt P19838)
The assay can be described thus: LTEA_HepaRG_NFKB1: Life Technologies and Expression Analysis (LTEA) Assay for Nuclear Factor Kappa B Subunit 1 (NFKB1) using HepaRG (AID 2283521). An outline of the steps:
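HepaRG, 48 h exposure; 8-pt half-log series from 100 uM in 0.5% DMSO; duplicates. Readout: NFKB1 mRNA by qRT-PCR (Fluidigm arrays), housekeeping-normalized. Gain/loss fit vs DMSO baseline.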

Calls of active or inactive are those of the source. The calls were made as follows: active = hit-call score of the fitted dose curve at least 0.9, where 1 is the maximum; inactive = score below 0.9.

Sequence of Signal transducer and activator of transcription 3 (Homo sapiens) (P40763 whole entry, looked up): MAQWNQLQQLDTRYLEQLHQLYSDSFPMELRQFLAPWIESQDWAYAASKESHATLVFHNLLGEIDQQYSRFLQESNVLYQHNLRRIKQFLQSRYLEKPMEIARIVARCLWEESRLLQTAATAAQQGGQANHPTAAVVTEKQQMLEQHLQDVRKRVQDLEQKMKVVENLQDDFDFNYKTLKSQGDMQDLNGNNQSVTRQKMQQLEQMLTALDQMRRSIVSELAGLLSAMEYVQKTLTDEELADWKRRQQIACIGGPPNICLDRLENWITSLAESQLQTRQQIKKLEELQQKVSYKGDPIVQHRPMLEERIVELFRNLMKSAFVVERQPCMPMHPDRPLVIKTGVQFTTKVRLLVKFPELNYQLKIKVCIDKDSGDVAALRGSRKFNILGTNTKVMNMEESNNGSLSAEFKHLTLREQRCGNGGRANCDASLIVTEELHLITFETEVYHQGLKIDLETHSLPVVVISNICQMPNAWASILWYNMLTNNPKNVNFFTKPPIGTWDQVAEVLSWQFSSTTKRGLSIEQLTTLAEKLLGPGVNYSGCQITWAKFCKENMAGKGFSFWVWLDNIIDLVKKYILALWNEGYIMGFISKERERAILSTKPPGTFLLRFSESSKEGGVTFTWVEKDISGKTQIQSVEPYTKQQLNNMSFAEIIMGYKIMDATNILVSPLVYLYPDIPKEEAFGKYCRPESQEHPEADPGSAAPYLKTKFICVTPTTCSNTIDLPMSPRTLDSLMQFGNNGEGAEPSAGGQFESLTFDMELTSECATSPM
Sequence of Nuclear factor erythroid 2-related factor 2 (Homo sapiens) (Q16236 whole entry, looked up): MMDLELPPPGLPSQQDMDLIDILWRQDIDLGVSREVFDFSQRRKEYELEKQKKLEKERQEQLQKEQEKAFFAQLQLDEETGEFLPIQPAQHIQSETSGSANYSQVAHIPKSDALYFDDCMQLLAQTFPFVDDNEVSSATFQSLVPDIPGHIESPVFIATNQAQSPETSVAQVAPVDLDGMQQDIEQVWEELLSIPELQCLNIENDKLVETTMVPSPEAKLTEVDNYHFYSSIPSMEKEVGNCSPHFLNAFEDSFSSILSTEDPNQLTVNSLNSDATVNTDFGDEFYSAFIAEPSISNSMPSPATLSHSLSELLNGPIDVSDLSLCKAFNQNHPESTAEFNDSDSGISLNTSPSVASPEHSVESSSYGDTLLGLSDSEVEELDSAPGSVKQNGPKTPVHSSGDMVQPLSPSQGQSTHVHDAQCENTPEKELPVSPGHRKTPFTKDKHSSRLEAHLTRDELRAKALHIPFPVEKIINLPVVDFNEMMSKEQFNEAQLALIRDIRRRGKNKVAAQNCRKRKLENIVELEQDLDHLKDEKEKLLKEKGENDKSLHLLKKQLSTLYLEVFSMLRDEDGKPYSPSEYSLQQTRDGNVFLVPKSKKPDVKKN
Sequence of Nuclear factor NF-kappa-B p105 subunit (Homo sapiens) (P19838 whole entry, looked up): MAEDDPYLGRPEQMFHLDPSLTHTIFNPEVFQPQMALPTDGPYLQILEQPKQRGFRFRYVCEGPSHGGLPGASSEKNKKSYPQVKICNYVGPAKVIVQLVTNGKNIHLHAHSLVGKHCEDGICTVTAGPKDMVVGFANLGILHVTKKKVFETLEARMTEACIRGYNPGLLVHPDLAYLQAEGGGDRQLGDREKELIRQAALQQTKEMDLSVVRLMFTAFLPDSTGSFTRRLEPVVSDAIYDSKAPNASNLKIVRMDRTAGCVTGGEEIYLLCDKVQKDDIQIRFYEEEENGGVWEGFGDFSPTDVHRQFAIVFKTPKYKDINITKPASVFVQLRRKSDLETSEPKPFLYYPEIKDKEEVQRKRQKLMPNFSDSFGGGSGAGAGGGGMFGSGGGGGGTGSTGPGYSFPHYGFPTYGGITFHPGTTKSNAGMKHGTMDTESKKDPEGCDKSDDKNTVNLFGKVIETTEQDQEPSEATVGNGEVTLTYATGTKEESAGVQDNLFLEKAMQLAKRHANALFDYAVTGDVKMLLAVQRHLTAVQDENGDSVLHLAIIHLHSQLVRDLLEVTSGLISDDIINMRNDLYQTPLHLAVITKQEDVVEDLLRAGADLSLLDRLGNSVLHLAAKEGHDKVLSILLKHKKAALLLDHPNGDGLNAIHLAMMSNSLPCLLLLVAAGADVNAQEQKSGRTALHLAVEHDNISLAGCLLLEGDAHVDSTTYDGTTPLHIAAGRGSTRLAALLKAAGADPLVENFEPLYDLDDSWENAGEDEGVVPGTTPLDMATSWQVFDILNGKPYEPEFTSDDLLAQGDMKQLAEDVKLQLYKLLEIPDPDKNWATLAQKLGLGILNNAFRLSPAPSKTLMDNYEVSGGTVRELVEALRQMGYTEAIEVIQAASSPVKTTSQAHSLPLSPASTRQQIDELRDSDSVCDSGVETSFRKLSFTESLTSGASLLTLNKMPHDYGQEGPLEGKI
Sequence of Cellular tumor antigen p53 (Homo sapiens) (P04637 whole entry, looked up): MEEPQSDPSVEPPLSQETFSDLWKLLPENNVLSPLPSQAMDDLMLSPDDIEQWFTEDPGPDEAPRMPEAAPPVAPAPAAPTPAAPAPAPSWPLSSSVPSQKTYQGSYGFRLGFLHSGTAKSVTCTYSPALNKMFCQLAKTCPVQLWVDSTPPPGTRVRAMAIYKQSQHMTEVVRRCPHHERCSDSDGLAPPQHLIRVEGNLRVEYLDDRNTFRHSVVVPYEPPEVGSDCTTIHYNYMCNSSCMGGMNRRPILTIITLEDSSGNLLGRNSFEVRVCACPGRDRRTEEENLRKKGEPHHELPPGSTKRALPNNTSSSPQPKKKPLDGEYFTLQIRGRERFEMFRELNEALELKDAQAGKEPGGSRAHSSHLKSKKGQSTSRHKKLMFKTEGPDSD

On to `CC[C@H](C)[C@@H](C(=O)O)n1sc2ccccc2c1=O`, for which the call in assay [1], in [2], in assay [3], in assay [4], in [5] and in assay [6] was inactive. Moreover, the compound was classed as inactive in [7], in assay [8], in [9], in assay [10], in assay [11] and in assay [12]. The call in assay [13], in assay [14], in assay [15], in assay [16], in assay [17] and in assay [18] was inactive. Further, the call in [19] was inactive.

`CCCCCCCCC(=O)O`: the compound was classed as inactive in [1], in assay [2], in [3], in [4], in assay [5] and in assay [6]. The result in assay [7], in [8], in assay [9], in assay [10], in assay [12] and in [13] was inactive. The outcome in assay [14], in assay [15], in [17], in assay [18] and in [19] was inactive.

`CCCCCCCCCCCCCCCS(=O)(=O)Oc1ccccc1`: the compound was classed as inactive in [20], in assay [2], in assay [3], in assay [4], in [5] and in assay [6]. In addition, the outcome in assay [7], in assay [8], in assay [9], in assay [10], in assay [12] and in [13] was inactive. Further, the compound was classed as inactive in [14], in [15], in assay [18] and in assay [19]. Besides, the AC50 in [17] was 8.01 µM (active).

In general, AC50 refers to the concentration giving half of the maximal activity seen.
